# PubChem BioAssay (NCATS)
# Records with an inconclusive call do not appear. Active and inactive are the calls of the source. The call rests on the fitted dose curve; in most records, active means well fitted curve in the direction sought with a large enough effect; inconclusive means small, poorly fitted or top-dose-only effect, or another doubt; inactive means no such curve, though single readings can be large; an effect the other way counts as inactive or inconclusive.
# Tests used:
# [1] = Quantitative High-Throughput drug screen in 47 multiple myeloma cell lines against the NCATS MIPE library collection: KHM11_PLB cell viability assay (AID 1918962); further: nearly all actives have a fitted effect of over 35% in size
# Outline: (§1)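 Relative luminescence from CellTiter-Glo served as the viability signal, referenced to DMSO-treated (100%) and cell-free medium (0%) controls. Treatment lasted 48 hours at 37C with 500 cells per well.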
# [2] = Quantitative High-Throughput drug screen in 47 multiple myeloma cell lines against the NCATS MIPE library collection: JIM3_ECACC cell viability assay (AID 1918963; further: nearly all actives have a fitted effect of over 35% in size)
# Outline: as §1
# [3] = Quantitative High-Throughput drug screen in 47 multiple myeloma cell lines against the NCATS MIPE library collection: JIM1_ECACC cell viability assay (AID 1918964)
# Outline: (§2)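 Primary qHTS used for cherry-picking: cells at 500/well, library compounds for 48 h (37C, 5% CO2), luminescent ATP assay.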
# [4] = Quantitative High-Throughput drug screen in 47 multiple myeloma cell lines against the NCATS MIPE library collection: INA6_PLB cell viability assay (AID 1918965; further: nearly all actives have a fitted effect of over 55% in size)
# Outline: as §1
# [5] = Quantitative High-Throughput drug screen in 47 multiple myeloma cell lines against the NCATS MIPE library collection: JJN3_DSMZ cell viability assay (AID 1918966; further: nearly all actives have a fitted effect of over 50% in size)
# Outline: as §2
# [6] = Quantitative High-Throughput drug screen in 47 multiple myeloma cell lines against the NCATS MIPE library collection: H1112_PLB cell viability assay (AID 1918967; further: nearly all actives have a fitted effect of over 30% in size)
# Outline: as §2
# [7] = Quantitative High-Throughput drug screen in 47 multiple myeloma cell lines against the NCATS MIPE library collection: Karpas25_ECACC cell viability assay (AID 1918968; further: nearly all actives have a fitted effect of over 35% in size)
# Outline: as §2
# [8] = Quantitative High-Throughput drug screen in 47 multiple myeloma cell lines against the NCATS MIPE library collection: KMS27_JCRB cell viability assay (AID 1918970); conditions: KMS27 myeloma cells, CellTiter-Glo ATP viability, 48 h; viability (% of DMSO): at 45.8 µM (top of the series); further: nearly all actives have a fitted effect of over 30% in size
# Outline: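 CellTiter-Glo luminescence after 48 h drug exposure at 37 °C; 500 cells/well, 1536-well format, pin-tool compound addition; DMSO = 100%, media-only = 0% viability.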
# [9] = Quantitative High-Throughput drug screen in 47 multiple myeloma cell lines against the NCATS MIPE library collection: KMS12BM_JCRB cell viability assay (AID 1918971); further: nearly all actives have a fitted effect of over 35% in size
# Outline: (§3)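 Approved and investigational drugs from MIPE 4.0 were added by pin tool to 500 cells per well. After 48 hours at 37C, ATP-based CellTiter-Glo luminescence indicated remaining viability.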
# [10] = Quantitative High-Throughput drug screen in 47 multiple myeloma cell lines against the NCATS MIPE library collection: KMS12PE_JCRB cell viability assay (AID 1918972); further: nearly all actives have a fitted effect of over 30% in size
# Outline: as §1
# [11] = Quantitative High-Throughput drug screen in 47 multiple myeloma cell lines against the NCATS MIPE library collection: KMS20_JCRB cell viability assay (AID 1918973); further: nearly all actives have a fitted effect of over 45% in size
# Outline: as §2
# [12] = Quantitative High-Throughput drug screen in 47 multiple myeloma cell lines against the NCATS MIPE library collection: KMS26_JCRB cell viability assay (AID 1918975); further: nearly all actives have a fitted effect of over 45% in size
# Outline: as §3
# [13] = Quantitative High-Throughput drug screen in 47 multiple myeloma cell lines against the NCATS MIPE library collection: MMM1_PLB cell viability assay (AID 1918976); further: nearly all actives have a fitted effect of over 35% in size
# Outline: (§4)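 Readout: median RLU from CellTiter-Glo after 5 min at room temperature. Preceding step was 48 h drug treatment of 500 cells/well at 37 °C, 5% CO2, with DMSO-only and media-only control wells.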
# [14] = Quantitative High-Throughput drug screen in 47 multiple myeloma cell lines against the NCATS MIPE library collection: NCIH929_DSMZ cell viability assay (AID 1918978); further: nearly all actives have a fitted effect of over 35% in size
# Outline: as §4
# [15] = Quantitative High-Throughput drug screen in 47 multiple myeloma cell lines against the NCATS MIPE library collection: MM1S_ATCC cell viability assay (AID 1918980); further: nearly all actives have a fitted effect of over 45% in size
# Outline: as §4
# [16] = Quantitative High-Throughput drug screen in 47 multiple myeloma cell lines against the NCATS MIPE library collection: MM1R_ATCC cell viability assay (AID 1918981); further: nearly all actives have a fitted effect of over 35% in size
# Outline: as §4
# [17] = Quantitative High-Throughput drug screen in 47 multiple myeloma cell lines against the NCATS MIPE library collection: LP1_DSMZ cell viability assay (AID 1918982); further: nearly all actives have a fitted effect of over 35% in size
# Outline: as §4
# [18] = Quantitative High-Throughput drug screen in 47 multiple myeloma cell lines against the NCATS MIPE library collection: KMS21BM_JCRB cell viability assay (AID 1918974); conditions: ATP luminescence, 48 h; viability: at 45.8 µM (top of the series)
# Outline: as §2
# [19] = Quantitative High-Throughput drug screen in 47 multiple myeloma cell lines against the NCATS MIPE library collection: MOLP8_DSMZ cell viability assay (AID 1918977); further: nearly all actives have a fitted effect of over 45% in size
# Outline: as §4
# [20] = Quantitative High-Throughput drug screen in 47 multiple myeloma cell lines against the NCATS MIPE library collection: OCIMY1_PLB cell viability assay (AID 1918979); further: nearly all actives have a fitted effect of over 35% in size
# Outline: as §4
# Potency means the concentration at half of the fitted maximal effect.
Structure (SMILES),Potency [1],Potency [2],Potency [3],Potency [4],Potency [5],Potency [6],Potency [7],Potency [8],Potency [9],Potency [10],Potency [11],Potency [12],Potency [13],Potency [14],Potency [15],Potency [16],Potency [17],Potency [18],Potency [19],Potency [20]
CN(C)c1ccc2cc(C(=O)N[C@@H](CCCN=C(N)CCl)C(=O)NCc3ccccc3)ccc2c1,16600 nM (active),11800 nM (active),3720 nM (active),9350 nM (active),1050 nM (active),20900 nM (active),13200 nM (active),1480 nM (active),11800 nM (active),7430 nM (active),8330 nM (active),6620 nM (active),18700 nM (active),16600 nM (active),1180 nM (active),4690 nM (active),14800 nM (active),–,–,–
Nc1nc(N)c2nc(-c3cccc(O)c3)c(-c3cccc(O)c3)nc2n1,3320 nM (active),9350 nM (active),1870 nM (active),2350 nM (active),18700 nM (active),7430 nM (active),4690 nM (active),4180 nM (active),–,13200 nM (active),7430 nM (active),–,20900 nM (active),4180 nM (active),14800 nM (active),18700 nM (active),23500 nM (active),7430 nM (active),26400 nM (active),–
C=Cc1c(C)c2cc3nc(cc4[nH]c(cc5nc(cc1[nH]2)C(C)=C5CCC(=O)O)c(CCC(=O)OC)c4C)[C@@]1(C)C3=CC=C(C(=O)OC)[C@H]1C(=O)OC,526 nM (active),418 nM (active),148 nM (active),209 nM (active),29.6 nM (active),235 nM (active),132 nM (active),132 nM (active),187 nM (active),187 nM (active),148 nM (active),743 nM (active),332 nM (active),83.3 nM (active),52.6 nM (active),93.5 nM (active),1050 nM (active),–,2090 nM (active),2350 nM (active)
CC(C)(O)Cn1c(NC(=O)c2ccc(-c3cn[nH]c3)s2)nc2cc(CN3CCOCC3)ccc21,296 nM (active),1320 nM (active),418 nM (active),833 nM (active),1320 nM (active),2640 nM (active),935 nM (active),372 nM (active),2350 nM (active),469 nM (active),2960 nM (active),2090 nM (active),2090 nM (active),1660 nM (active),1660 nM (active),1660 nM (active),1870 nM (active),–,–,1480 nM (active)
COc1cccc2c1C(=O)c1c(O)c3c(c(O)c1C2=O)C[C@@](O)(C(=O)CO)C[C@H]3O[C@H]1C[C@H](N)[C@H](O)[C@H](C)O1,332 nM (active),332 nM (active),1050 nM (active),118 nM (active),132 nM (active),372 nM (active),118 nM (active),743 nM (active),166 nM (active),1480 nM (active),52.6 nM (active),296 nM (active),148 nM (active),93.5 nM (active),20.9 nM (active),–,74.3 nM (active),–,187 nM (active),296 nM (active)
O=C(NCc1ccccc1)[C@H](Cc1ccccc1)NC(=O)[C@@H]1O[C@@H]1C(=O)NCCc1ccc(O)cc1,inactive,inactive,18700 nM (active),–,–,inactive,23500 nM (active),–,–,23500 nM (active),–,–,20900 nM (active),–,1180 nM (active),10500 nM (active),–,–,–,–
C#C[C@]1(O)CC[C@@H]2[C@@H]3CCC4=CC(=O)CC[C@@H]4[C@H]3CC[C@@]21CC,inactive,inactive,inactive,inactive,–,inactive,–,inactive,1480 nM (active),inactive,–,inactive,9350 nM (active),inactive,–,inactive,inactive,–,23500 nM (active),inactive
CCc1cnn2c(NCc3ccc[n+]([O-])c3)cc(N3CCCC[C@@H]3CCO)nc12,18.7 nM (active),26.4 nM (active),–,23.5 nM (active),11.8 nM (active),26.4 nM (active),33.2 nM (active),18.7 nM (active),26.4 nM (active),33.2 nM (active),20.9 nM (active),18.7 nM (active),29.6 nM (active),23.5 nM (active),20.9 nM (active),16.6 nM (active),16.6 nM (active),–,11.8 nM (active),33.2 nM (active)
C[C@]12CC[C@@H]3c4ccc(O)cc4CC[C@H]3[C@H]1CC[C@H]2O,4690 nM (active),14800 nM (active),5900 nM (active),8330 nM (active),23500 nM (active),8330 nM (active),10500 nM (active),–,33200 nM (active),–,–,5900 nM (active),16600 nM (active),–,8330 nM (active),14800 nM (active),–,3320 nM (active),–,–
CC(=O)ON=C1C(c2c(O)[nH]c3cc(Br)ccc23)=Nc2ccccc21,13200 nM (active),2960 nM (active),3720 nM (active),935 nM (active),20900 nM (active),–,2640 nM (active),6620 nM (active),14800 nM (active),1480 nM (active),–,–,20900 nM (active),2090 nM (active),–,16600 nM (active),11800 nM (active),–,13200 nM (active),26400 nM (active)
